Data taken from PubChem BioAssay (Tox21).
Results filed as inconclusive are left out. The source made the active and inactive calls. Unless noted, calls follow the shape of the dose curve; as a rule, active = well fitted curve in the direction sought with a large enough effect in the repeat runs; inconclusive = weak or mixed curves; inactive = no such curve, though single readings can be large; an effect the other way counts as inactive or inconclusive.

Columns and labels:
[1] = qHTS RealTime-Glo MT Cell Viability Assay in HEK293 cells - 0 hour (AID 1224880); also: top concentration of the series differs between compounds; nearly all actives have a fitted effect of over 45% in size
In short: (§1)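 qHTS format; HEK293 cells with NanoLuc/prosubstrate reagent, 37 C/5% CO2 for 5 h pre-dosing; compounds 23 nL in DMSO; luminescence at each time point reflects viable cells.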

[2] = A CellTox Green Cytotoxicity Assay to monitor cytotoxicity in HepG2 cells - 0 hour (AID 1224882); also: nearly all actives have a fitted effect of over 35% in size; also: potency is read from the fitted curve at half-maximal effect
In short: (§2)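 Continuous culture of HepG2 cells with a membrane-impermeant DNA dye; rising fluorescence marks dead cells. Compound exposure lasted up to 40 h at 37 C, with reads every 8 h from 0 h.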

[3] = A CellTox Green Cytotoxicity Assay to monitor cytotoxicity in HepG2 cells - 32 hour (AID 1224883); also: nearly all actives have a fitted effect of over 50% in size; also: potency is read from the fitted curve at half-maximal effect
In short: as §2

[4] = A CellTox Green Cytotoxicity Assay to monitor cytotoxicity in HEK293 cells - 8 hour (AID 1224884); also: nearly all actives have a fitted effect of over 35% in size; also: potency is read from the fitted curve at half-maximal effect
In short: (§3)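 Each value comes from one timepoint of a single continuous run in which HEK293 cells with CellTox Green were exposed to compound for up to 40 h at 37 C, dye fluorescence rising with cell death.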

[5] = qHTS RealTime-Glo MT Cell Viability Assay in HepG2 cells - 16 hour (AID 1224885); also: nearly all actives have a fitted effect of over 50% in size; also: potency is read from the fitted curve at half-maximal effect
In short: (§4)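 HepG2 cells were seeded at 600 cells/well together with NanoLuc luciferase and a cell-permeant prosubstrate, preincubated 5 h at 37 C/5% CO2, then pin-dosed with compounds in DMSO. Nonlytic luminescence from viable cells was read at each time point.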

[6] = qHTS RealTime-Glo MT Cell Viability Assay in HEK293 cells - 24 hour (AID 1224886); also: nearly all actives have a fitted effect of over 50% in size; also: potency is read from the fitted curve at half-maximal effect
In short: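 HEK293 cells were seeded at 600 cells/well together with NanoLuc luciferase and cell-permeant prosubstrate, preincubated 5 h at 37 C/5% CO2, then given compound in DMSO by pintool. Luminescence from viable-cell prosubstrate reduction was read repeatedly over 40 h.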

[7] = A CellTox Green Cytotoxicity Assay to monitor cytotoxicity in HEK293 cells - 16 hour (AID 1224888); also: nearly all actives have a fitted effect of over 35% in size; also: potency is read from the fitted curve at half-maximal effect
In short: as §3

[8] = qHTS RealTime-Glo MT Cell Viability Assay in HepG2 cells - 0 hour (AID 1224889); also: nearly all actives have a fitted effect of over 50% in size
In short: as §4

[9] = A CellTox Green Cytotoxicity Assay to monitor cytotoxicity in HepG2 cells - 8 hour (AID 1224890); also: nearly all actives have a fitted effect of over 45% in size; also: potency is read from the fitted curve at half-maximal effect
In short: as §2

[10] = qHTS assay to identify small molecule antagonists of the estrogen receptor alpha (ER-alpha) signaling pathway using the BG1 cell line in the presence of 0.1 nM 17-beta-estradiol - cell viability counter screen (AID 1259241); also: nearly all actives have a fitted effect of over 40% in size
In short: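 Live-cell protease activity (CellTiter-Fluor fluorescence, 30 min) was read in the same wells after VM7Luc4E2 cells had been exposed to compounds with 0.1 nM 17beta-estradiol for 22 hr at 37C.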

[11] = qHTS assay to identify small molecule antagonists of the androgen receptor (AR) signaling pathway using the MDA cell line in the presence of 0.5 nM R1881 - cell viability counter screen (AID 1259242); also: nearly all actives have a fitted effect of over 45% in size; also: potency is read from the fitted curve at half-maximal effect
In short: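 Fluorescence from CellTiter-Fluor, which reports protease activity of live cells, was read 30 min after reagent addition to MDA-kb2 cells that had been incubated 16 hr with compound and 0.5 nM R1881.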

[12] = qHTS assay to identify small molecule HDAC inhibitors (AID 1259364); also: nearly all actives have a fitted effect of over 45% in size; also: potency is read from the fitted curve at half-maximal effect
In short: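 Endogenous HDAC class I/II activity was measured in wild-type HCT-116 cells by HDAC-Glo luminescence after 2 h compound treatment.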

[13] = qHTS assay to identify small molecule HDAC inhibitors - cell viability counter screen (AID 1259365); also: nearly all actives have a fitted effect of over 50% in size; also: potency is read from the fitted curve at half-maximal effect
In short: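 HCT-116 (wild type), 1,500 cells/well, overnight 37C/5% CO2; compound in DMSO 2hr; CellTiter-Glo 30min RT; luminescence read.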

[14] = A CellTox Green Cytotoxicity Assay to monitor cytotoxicity in HEK293 cells - 32 hour (AID 1224881); also: nearly all actives have a fitted effect of over 40% in size; also: potency is read from the fitted curve at half-maximal effect
In short: as §3

[15] = qHTS RealTime-Glo MT Cell Viability Assay in HEK293 cells - 8 hour (AID 1224887); also: nearly all actives have a fitted effect of over 50% in size; also: potency is read from the fitted curve at half-maximal effect
In short: as §1

[16] = biological target: Estrogen receptor (Homo sapiens) (UniProt P03372); experiment: qHTS assay to identify small molecule antagonists of the estrogen receptor alpha (ER-alpha) signaling pathway using the BG1 cell line in the presence of 0.1 nM 17-beta-estradiol (AID 1259244); also: nearly all actives have a fitted effect of over 50% in size; also: potency is read from the fitted curve at half-maximal effect
In short: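 Quantitative high-throughput screen in VM7Luc4E2 cells: compound plus 0.1 nM E2 (final), 22 h, 37C, 5% CO2; ONE-Glo added, 30 min room temperature, luminescence measured.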

[17] = qHTS assay to identify small molecule agonists of the sonic hedgehog signaling (Shh) pathway - cell viability counter screen (AID 1259366); also: nearly all actives have a fitted effect of over 50% in size; also: potency is read from the fitted curve at half-maximal effect
In short: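 CellTiter-Fluor fluorescence read-out, 1 hr at 37C, added after 23hr compound exposure. Cells: 3T3 Gli1-Luc, an NIH/3T3 clone with stably integrated Gli1-Luc reporter, plated 4hr before compound.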

[18] = qHTS assay to identify small molecule antagonists of the sonic hedgehog signaling (Shh) pathway - cell viability counter screen (AID 1259367); also: nearly all actives have a fitted effect of over 55% in size; also: potency is read from the fitted curve at half-maximal effect
In short: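 NIH/3T3-derived Gli1-Luc reporter cells (2,000 per well) rested 4 hr at 37 C, then received DMSO compounds plus conditioned medium. After 23 hr of treatment, CellTiter-Fluor was added for 1 hr at 37C and fluorescence read.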

[19] = qHTS assay to identify small molecule phospholipidosis (PLD) inducers (AID 1259344; active = well fitted curve in the direction sought with a large enough effect; an effect the other way counts as inactive or inconclusive; also: potency is read from the fitted curve at half-maximal effect)
In short: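 HepG2 cells on collagen I, attached 4 h at 37 C, were co-treated with compound and LipidTOX Red dye for 24 h at 37 C, then fixed with paraformaldehyde plus Hoechst 33342 and imaged by high-content microscopy for phospholipid accumulation.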

[20] = biological target: Androgen receptor (Homo sapiens) (UniProt P10275); experiment: qHTS assay to identify small molecule antagonists of the androgen receptor (AR) signaling pathway using the MDA cell line in the presence of 0.5 nM R1881 (AID 1259243)
In short: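 Inhibition of R1881 (0.5 nM final) induced reporter signal was measured in human MDA-kb2 cells; note the MMTV promoter also responds to GR. Exposure lasted 16 hr at 37C.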

Measured: Potency

Estrogen receptor (Homo sapiens), sequence (P03372 whole entry, looked up): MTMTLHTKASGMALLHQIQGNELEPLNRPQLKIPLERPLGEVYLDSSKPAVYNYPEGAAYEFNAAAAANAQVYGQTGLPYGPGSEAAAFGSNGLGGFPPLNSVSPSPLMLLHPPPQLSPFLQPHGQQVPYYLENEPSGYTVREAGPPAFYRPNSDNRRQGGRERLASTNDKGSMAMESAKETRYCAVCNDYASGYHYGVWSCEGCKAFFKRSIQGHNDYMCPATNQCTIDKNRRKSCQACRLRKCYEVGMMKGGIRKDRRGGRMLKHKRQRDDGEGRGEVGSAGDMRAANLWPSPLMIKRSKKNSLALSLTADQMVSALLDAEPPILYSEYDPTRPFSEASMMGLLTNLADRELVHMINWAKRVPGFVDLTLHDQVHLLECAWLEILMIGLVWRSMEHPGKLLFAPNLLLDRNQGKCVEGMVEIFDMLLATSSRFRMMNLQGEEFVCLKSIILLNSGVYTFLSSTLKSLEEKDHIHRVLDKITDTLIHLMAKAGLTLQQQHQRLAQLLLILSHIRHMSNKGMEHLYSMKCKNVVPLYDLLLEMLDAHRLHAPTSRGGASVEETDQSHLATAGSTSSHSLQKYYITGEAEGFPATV
Androgen receptor (Homo sapiens), sequence (P10275 whole entry, looked up): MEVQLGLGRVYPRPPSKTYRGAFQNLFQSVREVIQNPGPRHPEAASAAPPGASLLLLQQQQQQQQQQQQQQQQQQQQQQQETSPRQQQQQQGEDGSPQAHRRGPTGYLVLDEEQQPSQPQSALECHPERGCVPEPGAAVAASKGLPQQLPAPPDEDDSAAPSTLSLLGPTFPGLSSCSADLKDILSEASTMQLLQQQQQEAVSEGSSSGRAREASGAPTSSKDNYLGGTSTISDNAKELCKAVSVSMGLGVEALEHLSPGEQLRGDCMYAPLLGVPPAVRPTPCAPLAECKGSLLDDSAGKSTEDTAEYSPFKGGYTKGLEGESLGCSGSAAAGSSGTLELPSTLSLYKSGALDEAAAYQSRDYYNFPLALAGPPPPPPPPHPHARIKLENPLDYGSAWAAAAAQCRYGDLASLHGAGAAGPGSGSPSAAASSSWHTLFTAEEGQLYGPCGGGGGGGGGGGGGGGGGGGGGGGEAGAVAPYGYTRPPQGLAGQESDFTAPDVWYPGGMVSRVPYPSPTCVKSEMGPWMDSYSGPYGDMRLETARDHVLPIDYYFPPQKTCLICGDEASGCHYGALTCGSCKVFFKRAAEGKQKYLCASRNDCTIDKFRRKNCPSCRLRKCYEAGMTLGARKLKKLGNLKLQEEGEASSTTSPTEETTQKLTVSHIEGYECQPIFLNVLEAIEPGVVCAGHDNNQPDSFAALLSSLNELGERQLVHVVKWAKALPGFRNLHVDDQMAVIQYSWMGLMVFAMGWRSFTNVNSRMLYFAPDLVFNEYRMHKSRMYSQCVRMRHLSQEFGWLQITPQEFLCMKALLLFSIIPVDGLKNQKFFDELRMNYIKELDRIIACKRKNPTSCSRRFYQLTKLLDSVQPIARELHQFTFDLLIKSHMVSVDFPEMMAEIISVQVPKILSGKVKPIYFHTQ

C[C@@H](O[C@H]1OCCN(Cc2n[nH]c(=O)[nH]2)[C@H]1c1ccc(F)cc1)c1cc(C(F)(F)F)cc(C(F)(F)F)c1
active: [3] 16.9 µM | [5] 19 µM | [6] 16.9 µM | [9] 16.9 µM
inactive: [1] | [2] | [4] | [7] | [8] | [10] | [11] | [12] | [13]

CCCCCC#CC(=O)OC
not listed: [4] | [6] | [19] | [20]
inactive: all other assays above

CN1C(=O)N(c2ccccc2Br)Cc2cnc(Nc3ccc4c(c3)OCC(CO)O4)nc21 (centres undefined)
inactive: [1] | [14] | [2] | [4] | [7] | [9] | [13]
active: [6] 6.92 µM | [15] 17.4 µM | [16] 48.6 µM | [17] 0.193 µM | [18] 1.72 µM

CCOC(=O)c1ccc(C#Cc2ccc3c(c2)C(C)(C)CCS3)nc1
not listed: [3] | [6] | [13] | [15] | [16] | [20]
inactive: all other assays above

CC1=Nc2ccc3ccccc3c2C1(C)C
inactive: [1] | [14] | [2] | [8] | [9] | [10] | [11] | [12]

OC[C@H]1O[C@@H](n2cnc3c(=S)nc[nH]c32)[C@H](O)[C@@H]1O
not listed: [4] | [6] | [10] | [20]
inactive: all other assays above

O=C=Nc1cccc(C(F)(F)F)c1
not listed: [6] | [7] | [10] | [14] | [19] | [20]
inactive: all other assays above

CN1C(=O)c2ccccc2C1=O
not listed: [3] | [6] | [16] | [18] | [20]
inactive: all other assays above

CCCCC(CC)COP(=O)(O)O (centres undefined)
not listed: [6] | [7] | [14] | [19] | [20]
inactive: all other assays above

Nc1nc2ccc([N+](=O)[O-])cc2s1
inactive: [1] | [14] | [5] | [15] | [7] | [19]
active: [3] 43.6 µM | [9] 49 µM | [20] 6.86 µM | [12] 17.7 µM

O=C(OCC(O)CO)c1ccccc1Nc1ccnc2cc(Cl)ccc12 (centres undefined)
active: [3] 9.52 µM | [6] 7.56 µM | [15] 8.49 µM | [17] 29.8 µM | [18] 29.8 µM
not listed: [2] | [7] | [8] | [9] | [10] | [20]
inactive: all other assays above

CCCCOc1ccc(OCCCN2CCOCC2)cc1
not listed: [4] | [6] | [20]
inactive: all other assays above

c1cc(N(CC2CO2)CC2CO2)ccc1Cc1ccc(N(CC2CO2)CC2CO2)cc1 (centres undefined)
active: [6] 43.6 µM | [17] 54.5 µM | [18] 54.5 µM
inactive: [1] | [2] | [4] | [8] | [9] | [11] | [13]

C=Cc1ccc(S(=O)(=O)O)cc1
active: [2] 49 µM | [3] 54.9 µM | [9] 54.9 µM
not listed: [4] | [7] | [14] | [18] | [20]
inactive: all other assays above

CCCCCCCCN
not listed: [5] | [14] | [16] | [19] | [20]
inactive: all other assays above

C[C@@H]1CN(CCCn2c3ccccc3c3ccccc32)C[C@H](C)N1
active: [14] 23.9 µM | [3] 23.9 µM | [4] 23.9 µM | [5] 23.9 µM | [6] 23.9 µM | [19] 10 µM | [17] 33.5 µM | [18] 33.5 µM
inactive: [2] | [10] | [13]

CCOc1cccc(-n2cc(C(=O)N3CCN(c4cc(C(=O)O)c5ccccc5c4)CC3)nc2-c2ccc(C)cc2)c1
not listed: [1] | [13] | [15] | [16] | [19] | [20]
inactive: all other assays above

CC(C)COCC(CN(Cc1ccccc1)c1ccccc1)N1CCCC1 (centres undefined)
active: [14] 23.9 µM | [3] 21.3 µM | [4] 21.3 µM | [5] 21.3 µM | [6] 15.1 µM | [15] 15.1 µM | [7] 23.9 µM | [9] 23.9 µM | [11] 29.8 µM | [16] 29.8 µM
inactive: [2] | [8] | [19] | [12]

CC(=O)OCCN(CCOC(C)=O)c1ccc(N=Nc2ccc([N+](=O)[O-])cc2C#N)cc1
active: [11] 54.5 µM | [12] 27.3 µM | [13] 24.3 µM | [17] 48.6 µM | [18] 54.5 µM
inactive: [14] | [2] | [3] | [4] | [5] | [7] | [8] | [9]

COc1ncnc(NS(=O)(=O)c2ccc(N)cc2)c1OC
inactive: [14] | [5] | [6] | [8] | [10] | [11] | [16] | [19] | [12] | [17] | [18]

O=C1c2ccccc2C(=O)N1CCc1noc(-c2ccc(CN3CCCCCC3)s2)n1
active: [2] 35.7 µM | [3] 35.7 µM | [4] 35.7 µM | [6] 35.7 µM | [15] 35.7 µM | [9] 31.8 µM
inactive: [1] | [8] | [10] | [11] | [12] | [13] | [17] | [18]

Cc1cc(O)ccc1O
inactive: [1] | [2] | [3] | [4] | [5] | [8] | [9] | [11] | [12]
active: [17] 13.8 µM

O=C(Nc1cccc2c(=O)cc(-c3nn[nH]n3)oc12)c1ccc(OCCCCc2ccccc2)cc1
active: [2] 26.8 µM | [9] 21.3 µM
not listed: [1] | [3] | [4] | [8] | [13] | [16] | [20]
inactive: all other assays above

C=C(C)[C@@H]1CCC2=CCC[C@@H](C)[C@]2(C)C1
not listed: [1] | [3] | [5] | [8] | [19] | [20]
inactive: all other assays above

CN(C)CCC=C1c2ccccc2C=Cc2ccccc21
active: [3] 23.9 µM
not listed: [1] | [8] | [19] | [20]
inactive: all other assays above
